Screening data deposited in PubChem BioAssay by National Center for Advancing Translational Sciences (NCATS).
Shown are actives, neighbours in structure and some others; about 4.2% of the full set was active somewhere.
PLK1 PBD block: PLK1 (human) polo-box domain binding inhibition | P53350 | Plk1 PBD binding of FITC phosphopeptide, fluorescence polarization | Potency, µM, for the others: max response, negative = inhibition, most hits filed as inhibitors | 2.8% of 360,000 active | AID 720504; also: potency is read from the fitted curve at half-maximal effect; series mostly up to about 57 µM; % is scaled to controls: 0 for no effect and ±100 for the full control effect; nearly all actives have a fitted effect of over 65% in size
Target sequence (P53350 whole entry, looked up, the tested form may be a part): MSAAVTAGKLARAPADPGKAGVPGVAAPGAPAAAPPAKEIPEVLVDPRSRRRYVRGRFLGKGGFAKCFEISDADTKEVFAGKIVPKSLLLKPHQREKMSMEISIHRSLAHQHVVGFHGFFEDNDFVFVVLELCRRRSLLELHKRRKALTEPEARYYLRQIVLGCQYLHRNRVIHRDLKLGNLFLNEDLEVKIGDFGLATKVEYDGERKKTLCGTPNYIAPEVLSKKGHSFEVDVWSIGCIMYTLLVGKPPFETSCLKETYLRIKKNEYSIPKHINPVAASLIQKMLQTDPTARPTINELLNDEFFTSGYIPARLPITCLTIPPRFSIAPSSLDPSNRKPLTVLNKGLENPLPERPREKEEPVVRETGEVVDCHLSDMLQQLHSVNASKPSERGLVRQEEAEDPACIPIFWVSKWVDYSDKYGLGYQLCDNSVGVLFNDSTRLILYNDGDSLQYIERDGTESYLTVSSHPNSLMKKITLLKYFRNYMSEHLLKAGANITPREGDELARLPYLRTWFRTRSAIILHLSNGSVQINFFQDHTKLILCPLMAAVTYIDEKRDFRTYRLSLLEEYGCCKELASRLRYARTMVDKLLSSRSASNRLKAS
VDR inh: inhibitors of human vitamin D receptor | Potency, µM, for the others: max response, negative = inhibition, actives largely listed as inhibitors | 0.93% of 400,000 active | VDR-SRC2-3 peptide fluorescence polarization, 2 h | P11473; also: potency is read from the fitted curve at half-maximal effect; % is scaled to controls: 0 for no effect and ±100 for the full control effect
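Measured by FP: displacement of SRC2-3 coactivator peptide from VDR by library compounds, following a two-hour ambient incubation.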
12-LOX inh: blocks human arachidonate 12S-lipoxygenase. purified 12hLO, xylenol orange hydroperoxide absorbance. AID 1671190. 1.1% of 580,000 active. Potency, µM (top dose mostly 108 µM), for inactives: top-dose activity change, negative = inhibition, hits mostly inhibitors. P18054; also: potency is read from the fitted curve at half-maximal effect; % is scaled to controls: 0 for no effect and ±100 for the full control effect
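Purified human 12hLO at 150 nM in 25 mM Hepes, 0.01% Triton X-100, pH 7.0, preincubated 15 min at room temperature with compound. Reaction started with 40 uM arachidonic acid, 30 min at room temperature. Hydroperoxide measured by Fe-xylenol orange, 573/405 nm absorbance ratio.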
Sfp PPTase inh: Sfp phosphopantetheinyl transferase inhibition; Q9F4F7; Biochemical Sfp PPTase activity, qHTS; Potency, µM, for inactives: largest response in the series, negative = inhibition, most hits filed as inhibitors; 3.5% of 310,000 active;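 also: the enzyme is Sfp with the accession as filed and its product quenches rhodamine fluorescence; potency is read from the fitted curve at half-maximal effect; 0% = enzyme reaction without inhibitor and -100% = no enzyme wells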
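With Hepes-Na pH 7.6 buffer containing 10 mM MgCl2, Sfp (15 nM) modified BHQ-2-YbbR (12.5 uM) using rhodamine-CoA (5 uM). Two reads 30 minutes apart at 525/598 nm yielded each well's rate.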
Sfp inh conf: Sfp phosphopantetheinyl transferase inhibition, confirmation. Potency, µM (top dose mostly 114 µM), for inactives: at the highest dose activity change, negative = inhibition, most hits filed as inhibitors. 79% of 380 active. shares compounds with Sfp PPTase inh. Sfp PPTase enzymatic assay, qHTS titration;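 also: potency is read from the fitted curve at half-maximal effect; plate controls were uninhibited Sfp reaction for no effect and no enzyme control for full effect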
Target sequence (Q9F4F7 whole entry, looked up): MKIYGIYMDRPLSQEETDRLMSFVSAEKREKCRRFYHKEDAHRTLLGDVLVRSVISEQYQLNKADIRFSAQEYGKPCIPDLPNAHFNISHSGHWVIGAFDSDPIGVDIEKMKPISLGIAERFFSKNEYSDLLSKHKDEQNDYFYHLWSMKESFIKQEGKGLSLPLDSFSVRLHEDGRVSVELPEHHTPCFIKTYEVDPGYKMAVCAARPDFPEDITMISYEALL
Sfp gel assay: Blocks Sfp PPTase activity, gel read-out; shares compounds with Sfp PPTase inh; purified Sfp, gel-based phosphopantetheinylation read-out; Potency, µM, usual class: inhibitors; 20% of 210 active; AID 2707;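 active = potency below 100 µM; inconclusive = dose-dependent response but potency above 100 µM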;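 also: band intensities scaled against SCH202676 control wells before curve fitting; potency is an IC50 for inhibitors of Sfp transfer activity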
USP1 UbRho: USP1-UAF1 deubiquitinase inhibition validated. shares compounds with VDR inh. Ub-Rhodamine cleavage, fluorescence kinetic read. Potency, µM (doses to about 56.8 µM), for the others: at the top dose activity change, negative = inhibition, usual class: inhibitors. 50% of 50 active
VDR inh confirm: confirmation of human vitamin D receptor inhibitors; shares compounds with VDR inh; VDR-coactivator inhibition assay, qHTS confirmation; Potency, µM, most hits filed as inhibitors; 89% of 840 active; AID 602199; also: potency is read from the fitted curve at half-maximal effect
VDR FP: blocks human VDR-coactivator binding in fluorescein assay; shares compounds with VDR inh; VDR-coactivator binding, fluorescein fluorescence polarization; Potency, µM (doses to about 57.1 µM), without a hit: top-dose activity change, negative = inhibition, actives largely listed as inhibitors; 48% of 840 active; AID 602200; also: potency is read from the fitted curve at half-maximal effect
VDR bla reporter: VDR (human) inhibition, cell-based beta-lactamase validation | shares compounds with VDR inh | VDR beta-lactamase reporter cells, FRET ratio; cells co-treated with VDR agonist LG190178 | Potency, µM (series often up to 46.1 µM), for inactives: at the highest dose activity change, negative = inhibition, actives largely listed as inhibitors | 23% of 840 active; also: potency is read from the fitted curve at half-maximal effect; % is scaled to controls: 0 for no effect and ±100 for the full control effect
VDR cytotox: cell toxicity, VDR inhibitor hit counter-screen. shares compounds with VDR inh. cytotoxicity counter-screen, cell viability, qHTS. Potency, µM (doses to about 48.3 µM), inactives show at the highest dose activity change, negative = cytotoxicity, actives largely listed as cytotoxic. 18% of 840 active;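 also: potency is read from the fitted curve at half-maximal effect; plate controls were DMSO for no effect and high-concentration cycloheximide for full effect; nearly all actives have a fitted effect of over 75% in size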
TbPYK confirm: Trypanosoma brucei pyruvate kinase inhibition, cherry-pick confirmation. 67% of 890 active. AID 720569. recombinant TbPYK, Kinase-Glo ATP luminescence. shares compounds with PLK1 PBD block. Potency, µM (top dose mostly 76.9 µM), for the others: top-dose activity change, negative = inhibition, actives largely listed as inhibitors; also: potency is read from the fitted curve at half-maximal effect; % is scaled to controls: 0 for no effect and ±100 for the full control effect; nearly all actives have a fitted effect of over 70% in size
TbPYK ADP-Glo: orthogonal confirmation of Trypanosoma brucei pyruvate kinase inhibitors; shares compounds with PLK1 PBD block; recombinant TbPYK, ADP-Glo luminescence, 60 min; Potency, µM (doses to about 76.9 µM), inactives show at the top dose activity change, negative = inhibition, most hits filed as inhibitors; 62% of 890 active; AID 720584; also: potency is read from the fitted curve at half-maximal effect; % is scaled to controls: 0 for no effect and ±100 for the full control effect; nearly all actives have a fitted effect of over 75% in size
Numbers without * were called inactive; i = inactive; ? = inconclusive; . = not tested or not shown. Unless noted, calls follow the shape of the dose curve; as a rule, active = well fitted curve in the direction sought with a large enough effect; inconclusive = small, poorly fitted or top-dose-only effect, or another doubt; inactive = no such curve, though single readings can be large; an effect the other way counts as inactive or inconclusive.

SMILES | PLK1 PBD block | VDR inh | 12-LOX inh | Sfp PPTase inh | VDR inh confirm | VDR FP | VDR bla reporter | VDR cytotox | others
COC(=O)c1sccc1NC(=O)Nc1ccc(F)cc1 | 4% | 40% | ? | 6% | . | . | . | . | TbPYK confirm=?;TbPYK ADP-Glo=-4%
Cc1nonc1C(=O)N/N=C/c1ccc(O)c(O)c1 | 0% | -10% | ? | -6% | . | . | . | . | TbPYK confirm=?;TbPYK ADP-Glo=4%
COc1ccc(OC)c(NC(=O)c2nc(S(=O)(=O)Cc3ccccc3F)ncc2Cl)c1 | . | . | . | . | 2.8* | 4µM* | 16µM* | 11µM*
CCN1CCN(C(=O)CS(=O)Cc2nc(-c3cccc(C)c3)oc2C)CC1 (stereo not given) | -6% | 3% | -20% | -4% | . | . | . | .
CN1CCN(C(=S)C(=O)Nc2ccc(Br)cc2)CC1 | 2.4µM* | ? | ? | 1.3µM* | 4* | 3.5µM* | -3% | -15% | Sfp inh conf=6.6µM*
Cc1cc(C(=O)COC(=O)c2ccc[nH]c2=O)c(C)n1-c1ccc(Br)cc1 | -8% | -8% | ? | -4% | . | . | . | .
Nc1ccccc1Sc1nc2ccccc2[nH]1 | 13µM* | 20µM* | ? | 7.9µM* | 21* | 14µM* | 6% | 7% | Sfp inh conf=37µM*
Cc1csc(NC(=O)/C=C/c2ccco2)n1 | 3% | -16% | -11% | -26% | . | . | . | .
Cc1ccc(C(=O)NC2(O)C(=O)c3ccccc3C2=O)cc1C | -22% | 10µM* | 20µM* | 7% | ? | ? | 13% | -1%
CCOc1ccc(/C=C/C(=O)c2cc(Br)ccc(=O)c2O)cc1 | ? | 50µM* | 28µM* | 20µM* | 13* | 12% | 10% | 12%
O=[N+]([O-])c1c(NCCCO)cc(Sc2nc3ccccc3s2)c2nonc12 | 0.95µM* | 16µM* | . | -4% | 6* | ? | ? | ?
O=C(Nc1ccc(F)c(Cl)c1)c1cc(C2CCCCN2C(=O)CCCc2ccccc2)on1 (stereo not given) | -3% | . | 2% | . | . | . | . | .
Cc1ccc(S(=O)(=O)CCC(=O)c2cccc([N+](=O)[O-])c2)cc1 | 3.8µM* | 16µM* | ? | 22µM* | 3.5* | 3.2µM* | ? | ?
COc1ccc(C(=O)/C=C/C(=O)N(CC(=O)NC2CCCCC2)Cc2cccs2)c(O)c1 | 6.7µM* | 45µM* | ? | 3.2µM* | 15* | ? | 7.3µM* | 15µM* | Sfp inh conf=3.3µM*;Sfp gel assay=2.1µM*;TbPYK confirm=4.5µM*;TbPYK ADP-Glo=14µM*
CCN(C(=O)CSc1nnc(-c2cc3occc3n2C)n1-c1ccccc1C)c1cccc(C)c1 | . | -2% | -17% | . | . | . | . | .
CC(=O)Oc1cccc(/C=c2\sc3nc(-c4ccco4)nn3c2=O)c1 | ? | ? | 3% | -13% | 11* | ? | 0% | 18%
COCc1c(C(=O)N[C@@H]2CN(c3ncccn3)C[C@H]2CN(C)C)noc1C | . | . | 30% | . | . | . | . | .
C(=N\Nc1nc2ccccc2[nH]1)/c1cccs1 | -4% | -14% | 0% | -19% | . | . | . | .
CCNc1c(NC(=O)c2c(OC)cccc2OC)c(=O)oc2ccccc12 | . | . | 8% | . | . | . | . | .
Cc1ccc(-c2cc(C(=O)O)c3cc(Br)ccc3n2)o1 | 12µM* | 32µM* | 16µM* | 3.2µM* | 27* | ? | 33% | 13% | Sfp inh conf=3.7µM*;Sfp gel assay=i;TbPYK confirm=11µM*;TbPYK ADP-Glo=14µM*
Cc1cccc2cc3c(nc12)SC(=NCC1CCCO1)N(Cc1ccco1)C3 (stereo not given) | 24µM* | ? | . | 3.5µM* | 14* | 6.3µM* | 21µM* | ? | Sfp inh conf=6.6µM*;Sfp gel assay=6.2µM*;TbPYK confirm=?;TbPYK ADP-Glo=32µM*
C/C(=C\c1ccc(C(=O)O)cc1)c1ccc2c(c1)C(C)(C)CCC2(C)C | 27µM* | -1% | 12% | 40% | . | . | . | . | USP1 UbRho=?
N#C/C(=C/c1ccc(N2CCOCC2)o1)c1ccc(Cl)cc1 | 6% | ? | 7.9µM* | 0.71µM* | . | . | . | . | Sfp inh conf=13µM*;TbPYK confirm=?;TbPYK ADP-Glo=35µM*
O=S1(=O)N[C@@H](Cc2ccccc2)COc2cccc(N3CCSCC3)c21 | 1% | . | ? | . | . | . | . | .
COc1ccc(S(=O)(=O)NC2CC2)cc1-n1cnnn1 | 3% | 3% | 3% | 12% | . | . | . | .
SMILES | PLK1 PBD block | VDR inh | 12-LOX inh | Sfp PPTase inh | VDR inh confirm | VDR FP | VDR bla reporter | VDR cytotox | others
Cc1ccc(-c2ccc3nnc(CNC(=O)C(C)Oc4ccccc4)n3n2)cc1C (stereo not given) | . | . | -4% | . | . | . | . | .
CCN1CCN(C(=S)c2ccc(Cl)cc2)CC1 | 2.1µM* | 35µM* | -27% | 2.2µM* | 9.5* | ? | 1% | 2% | Sfp inh conf=13µM*;Sfp gel assay=i;TbPYK confirm=0.25µM*;TbPYK ADP-Glo=1.6µM*
Cc1cc(C(=O)N2CCCC(C(=O)c3cccc4ccccc34)C2)nc(C)n1 (stereo not given) | -5% | 3% | 0% | 1% | . | . | . | .
Cc1cccc(NC(=O)CNC(=O)COc2ccc(C(=O)c3ccc(F)cc3)cc2)c1C | 1% | 4% | -15% | 9% | . | . | . | .
CCOC(=O)c1c(C)oc2c1c1c(c3ccccc32)OCN(Cc2cccnc2)C1 | 4.7µM* | ? | . | ? | 11* | 7.9µM* | 4% | ?
CC(Oc1ccccc1)C(=O)Nc1ccc(S(=O)(=O)N2CCN(C)CC2)cc1 (stereo not given) | -6% | -25% | -2% | . | . | . | . | .
CC(=O)C1=C(c2ccc(Br)cc2)C(=O)c2ccccc2C1=O | -21% | 25µM* | -18% | -15% | 5* | 7.9µM* | 2.9µM* | 8.4µM*
